Experimental data published in PubChem BioAssay AID651662 (NMMLSC, 2012).
Activity calls are given as the source filed them.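 Rule for the calls: active = fitted concentration giving half the fluorescence drop below 100 µM; inactive = the rest.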

Assay: fluorescence decrease in K562 empty-vector cells, dose response, counter-screen for ABCB6 inhibitor project, cell-based, flow cytometry, PowderSet01 powders (AID 651662)

Compound	outcome
CCc1ccc(NC(=O)c2nc(S(=O)(=O)Cc3ccccc3)ncc2Cl)cc1	inactive
CCOc1ccccc1NC(=O)c1nc(S(=O)(=O)Cc2cccc(C)c2)ncc1Cl	inactive
CC(=O)Nc1ccc(NC(=O)c2nc(S(=O)(=O)Cc3cccc(C)c3)ncc2Cl)cc1	inactive
CC(=O)Nc1ccc(NC(=O)c2nc(S(=O)(=O)Cc3ccccc3)ncc2Cl)cc1	inactive
